Most compounds without a hit are left out; they make up all but 17% or so of the library.
ATXN2 expr inh – Primary qHTS for Inhibitors of ATXN expression; AID 1745845, 2022; 360,000 tested, 0.72% active; Potency, µM (doses to about 57 µM), actives largely listed as inhibitors; HEK-293 ATXN2-luciferase reporter, luminescence, 24 h; note: nearly all actives have a fitted effect of over 55% in size
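qHTS (up to 57 uM final) was run with 24 h compound exposure of reporter cells at 37 °C. Each well was multiplexed: SteadyGlo luminescence measured ATXN2-luciferase expression after a fluorogenic Gly-Phe-AFC viability readout (25 uM final).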
DT40 TDP1 no CPT – qHTS for Inhibitors of human tyrosyl-DNA phosphodiesterase 1 (TDP1): qHTS in cells in absence of CPT | Potency, µM (doses to about 46.2 µM), most hits filed as inhibitors | AID 686978, 2013 | 420,000 tested, 15% active | DT40 Tdp1-/- hTDP1 cells, no CPT, ATP luminescence, 48 h; note: nearly all actives have a fitted effect of over 55% in size
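Chicken DT40 Tdp1-/- cells complemented with human TDP1, screened without camptothecin (DMSO vehicle only), 400 cells/well. Compounds pin-transferred, cells incubated at 37 °C for at least 48 hr. Growth read as ATP-dependent luminescence (CellTiter-Glo, 30 min at RT).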
TDP1 cell CPT – qHTS for Inhibitors of human tyrosyl-DNA phosphodiesterase 1 (TDP1): qHTS in cells in presence of CPT | chicken DT40 Tdp1-/-;hTDP1 cells + 20 nM CPT, ATP luminescence, 48 h | 420,000 tested, 12% active | Potency, µM (doses to about 46.2 µM), hits mostly inhibitors | AID 686979, 2013; note: nearly all actives have a fitted effect of over 55% in size
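Cell growth measured by CellTiter-Glo luminescence after a minimum 48 h, 37 C compound exposure with 20 nM CPT in Tdp1-knockout DT40 cells stably expressing hTDP1, seeded 400/well; qHTS titration format.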
HepG2 viability – qHTS for Inhibitors of TGF-b: Cytotox Counterscreen | HepG2 CAGA-GFP viability, ATP luminescence, 18 h | Potency, µM (doses to about 46.1 µM), hits mostly cytotoxic | 410,000 tested, 0.76% active | AID 588856, 2011
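CellTiter-Glo luminescence gave cytotoxicity after 18 hours at 37 degrees C. The cells were HepG2 CAGA-GFP in 1% FBS DMEM, stimulated with 500 pg/mL TGF-beta after compound addition. %Activity was normalised to no-cell wells (complete cell-killing) and DMSO (no toxicity), and curves were fitted and classified.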
S2 tox – Viability Counterscreen for Primary qHTS for Inhibitors of ATXN expression | S2 cells (HEK-293 line with an ATXN2-luciferase reporter) viability, CellTiter-Fluor protease fluorescence, 24 h | Potency, µM (series often up to 56.7 µM), usual class: cytotoxic | 400,000 tested, 0.49% active | AID 651635, 2014; note: nearly all actives have a fitted effect of over 40% in size
TGFb SMAD3 inh – qHTS for Inhibitors of TGF-b. HepG2 CAGA-GFP TGF-b/SMAD3 reporter, GFP fluorescence, 18 h; TGF-beta stimulated, 500 pg/mL final. Potency, µM (series often up to 46.1 µM), usual class: inhibitors. 410,000 tested, 1.2% active. AID 588855, 2011; note: nearly all actives have a fitted effect of over 65% in size
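Using HEPG2 CAGA-GFP reporter cells at 1000 cells/well, we pinned test compounds, stimulated with recombinant TGF-beta (500 pg/mL final) and measured total well GFP after 18 h.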
Each line names hits and unclear results; the compound was inactive in the other large screens. Calls come from the whole dose curve; as a rule, active = well fitted curve in the direction sought with a large enough effect; inconclusive = small, poorly fitted or top-dose-only effect, or another doubt; inactive = no such curve, though single readings can be large; an effect the other way counts as inactive or inconclusive.

CCOc1ccc(NC(=O)CSC2=C(C#N)C(c3ccc4c(c3)OCO4)CC(=O)N2)cc1 (centres undefined)	none
O=C(Oc1ccc(/C=N/NC(=O)c2ccccc2F)cc1)c1ccccc1	DT40 TDP1 no CPT 12µM, TDP1 cell CPT 9.2µM
CCOC(=O)C1=CCN(S(=O)(=O)c2ccccc2Br)C1c1cccc(F)c1 (centres undefined)	DT40 TDP1 no CPT inconclusive, TDP1 cell CPT inconclusive, S2 tox inconclusive, TGFb SMAD3 inh inconclusive
COC(=O)c1ccc2c(=O)n(CCCCCC(=O)N3CCN(c4cccc(C)c4C)CC3)c(=O)[nH]c2c1	DT40 TDP1 no CPT inconclusive, TDP1 cell CPT inconclusive, TGFb SMAD3 inh 2.82µM (no result: ATXN2 expr inh, S2 tox)
O=[N+]([O-])c1ccc(CSc2nc3ccccc3[nH]2)cc1	DT40 TDP1 no CPT 29µM, TDP1 cell CPT inconclusive
CCOc1ccc(CNCc2ccccc2Cl)cc1	DT40 TDP1 no CPT inconclusive, TDP1 cell CPT 16.4µM
Cc1c(CC(=O)NCC(C)C)c(=O)oc2cc3c(cc12)CCC(C)(C)O3	DT40 TDP1 no CPT 18µM, TDP1 cell CPT 16µM
COc1ccc(N2CCN(C(=O)c3cc4c(=O)n(Cc5ccccc5)ccc4nc3C)CC2)cc1	DT40 TDP1 no CPT inconclusive, TDP1 cell CPT inconclusive
N=c1n(CCO)c2ccccc2n1Cc1ccc(Cl)cc1	DT40 TDP1 no CPT 16µM, TDP1 cell CPT 26µM, TGFb SMAD3 inh inconclusive
COc1ccc(-c2csc(NC(=S)NC(=O)c3ccccc3)n2)cc1Br	DT40 TDP1 no CPT inconclusive
O=C(NC12CC3CC(CC(C3)C1)C2)c1ccc([N+](=O)[O-])cc1	ATXN2 expr inh inconclusive, TDP1 cell CPT inconclusive, TGFb SMAD3 inh inconclusive
COc1cccc(CN2C(=O)C3(C(C#N)=C(N)OC4=C3C(=O)CCC4)c3ccccc32)c1 (centres undefined)	DT40 TDP1 no CPT 0.92µM, TDP1 cell CPT 0.651µM
COc1ccc(NC(=S)N2CCN(Cc3ccccc3)CC2)cc1	DT40 TDP1 no CPT inconclusive
O=C(CCN1C(=O)/C(=C/c2ccccc2)SC1=S)N1CCCCCC1	ATXN2 expr inh inconclusive, DT40 TDP1 no CPT 21µM, TDP1 cell CPT 12µM, S2 tox inconclusive
CN(C)CCCNC(=O)OC1CC2CC1[C@H]1CCCCN1C2=O (some centres undefined)	S2 tox inconclusive (no result: HepG2 viability, TGFb SMAD3 inh)
CCc1nc2c(OCc3ccc(Cl)cc3)cccn2c1N(C)C(=O)c1cccs1	ATXN2 expr inh inconclusive, DT40 TDP1 no CPT inconclusive, TDP1 cell CPT inconclusive
COc1cc(/C=C2\SC(N)=NC2=O)cc(OC)c1	DT40 TDP1 no CPT inconclusive, TDP1 cell CPT 18µM
N=c1n(CC(=O)c2ccc(Br)cc2)c2ccccc2n1Cc1ccccc1	ATXN2 expr inh inconclusive, DT40 TDP1 no CPT 6.5µM, TDP1 cell CPT 5.2µM, TGFb SMAD3 inh 16µM (no result: S2 tox)
C(=C\c1ccco1)/c1nc2ccccc2[nH]1	DT40 TDP1 no CPT 23µM, TDP1 cell CPT inconclusive (no result: ATXN2 expr inh)
Cc1cc(C(=O)N/N=C/c2ccc3c(c2)OCO3)c2ccccc2n1	DT40 TDP1 no CPT 2.1µM, TDP1 cell CPT 2.3µM, S2 tox inconclusive
CCn1c2ccccc2c2cc(NC(=O)C(C)C)ccc21	DT40 TDP1 no CPT 26µM, TDP1 cell CPT inconclusive
Clc1ccc2oc3c(Cl)ncnc3c2c1	DT40 TDP1 no CPT 6.5µM, TDP1 cell CPT 18µM
COc1ccc(C(=O)Nc2ccc(N3CCCC3)cc2)cc1	DT40 TDP1 no CPT inconclusive
CC(C)C(NC(=O)c1ccc(C(C)(C)C)cc1)C(=O)NCCc1ccccn1 (centres undefined)	DT40 TDP1 no CPT 21µM, TDP1 cell CPT inconclusive
O=C(NCc1ccc2c(c1)OCO2)C1CCC(=O)N1C1CCCCC1 (centres undefined)	none
COc1ccc(C(C)(O)c2nc(-c3cnc4ccccc4c3)cs2)cc1 (centres undefined)	DT40 TDP1 no CPT inconclusive, TDP1 cell CPT inconclusive, S2 tox inconclusive
CCOC(=O)N1CCN(C(=O)c2ccc(S(=O)(=O)Nc3ccc(C)cc3)cc2)CC1	DT40 TDP1 no CPT 10µM, TDP1 cell CPT 9.2µM
O=C(NC(=S)N1CCN(c2ccc([N+](=O)[O-])cc2)CC1)c1ccc(F)cc1	DT40 TDP1 no CPT 26µM, TDP1 cell CPT inconclusive, S2 tox inconclusive, TGFb SMAD3 inh inconclusive
COc1ccc(Cc2noc(CN3CCCC(OCc4ccccn4)C3)n2)cc1OC (centres undefined)	TGFb SMAD3 inh inconclusive
Fc1cccc(Cl)c1CSc1nnc(CN2CCOCC2)n1-c1ccccc1	DT40 TDP1 no CPT inconclusive, TDP1 cell CPT inconclusive, S2 tox inconclusive
CN1CCN(Cn2cc(/C=C/C(=O)c3ccccc3)c3ccccc32)CC1	DT40 TDP1 no CPT inconclusive, S2 tox inconclusive, TGFb SMAD3 inh 13µM
CCn1cc(C(=O)N(C)c2cc(C)ccc2OC)c2cc(OC)c(OC)cc2c1=O	none
CC(=O)O[C@@H]1[C@@]2(C)O[C@H]2CC[C@]23O[C@H]2[C@H](OC3=O)C2=C(C)C(=O)O[C@@]21O	DT40 TDP1 no CPT inconclusive
CCC(=O)N1CCc2cc(OC)c(OC)cc2C1COc1ccc(C(=O)OC)cc1 (centres undefined)	DT40 TDP1 no CPT inconclusive, TDP1 cell CPT inconclusive
C=CCC(NCc1ccccc1)c1ccc(Cl)cc1 (centres undefined)	DT40 TDP1 no CPT 13µM, TDP1 cell CPT inconclusive, TGFb SMAD3 inh inconclusive
Cc1ccc(-c2cn3ccc(C)cc3n2)cc1	DT40 TDP1 no CPT inconclusive, TDP1 cell CPT inconclusive (no result: ATXN2 expr inh, S2 tox)
COc1ccc(NC(=S)N2CCC(Cc3ccccc3)CC2)cc1	DT40 TDP1 no CPT 5.2µM, TDP1 cell CPT 10µM
Cc1ccc(C(=O)NNC(=O)c2ccc(S(=O)(=O)N(C)c3ccccc3)cc2)cc1	S2 tox inconclusive, TGFb SMAD3 inh inconclusive
O=[N+]([O-])c1ccc(Oc2ccc(C(F)(F)F)cn2)cc1	none
CC(=O)c1ccc(N2CCN(c3ccc(S(=O)(=O)NCCCN(C)C)cc3[N+](=O)[O-])CC2)cc1	DT40 TDP1 no CPT 23µM, TDP1 cell CPT 23µM, TGFb SMAD3 inh inconclusive (no result: ATXN2 expr inh)
Cc1ccc(-c2nnc3n2N=C(c2ccccc2Br)CS3)cc1	DT40 TDP1 no CPT 8.2µM, TDP1 cell CPT 11.6µM, TGFb SMAD3 inh inconclusive
CCOc1ccc(N2C(=O)CC(Sc3nc(CC(C)C)ccc3C#N)C2=O)cc1 (centres undefined)	DT40 TDP1 no CPT inconclusive, TDP1 cell CPT 23µM
